# A selection: hits, their analogues and other compounds. The true share with any hit is near 11%.
# Insulin prom up = MIN6 insulin promoter up-regulation; MIN6 insulin promoter-GFP reporter, high-content imaging; active compounds read high; actives 0.3% (n = 190,000); z-score at 5 µM;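 active = z-score above 3 at 5 µM with at least 500 cells counted in the well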
# INS promoter inh = TRM-6 insulin promoter activity inhibition; TRM-6 cells (human fetal islet line), insulin promoter-eGFP reporter, imaging; reporter expression induced with tamoxifen; inhibition, % at 2 µM; actives 0.9% (n = 130,000); AID 1273;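 active = inhibition above the mean plus 3 SD, with well images judged a real hit on visual review, cut at about 60% in these data, passing the limit was not always enough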
# Autophagy mod = autophagy modulation, high-content screen; MEF GFP-LC3 puncta imaging; test concentration mostly 10 µM; calls only at 10 µM (by protocol); actives 0.98% (n = 190,000);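 active = percentage of spot-positive cells more than 3 SD above its plate mean, without a fluorescence outlier flag or 80% toxicity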;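 also: spot-positive cell cutoff set from DMSO-treated cells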
# WT yeast gro inh = growth inhibition of WT yeast, mitochondrial fusion screen; mitochondrial fusion phenotypic screen, WT strain; inhibition, % at 10 µM; actives 2.1% (n = 190,000); in the data active = inhibition above about 58%; tested in S. cerevisiae
# Lmaj promast = reduces viability of Leishmania major promastigotes | actives 9% (n = 200,000) | resazurin fluorescence viability | inhibition, % at 10 µM | AID 1063; in the data active = inhibition above about 50%;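 also: promastigotes grown with compound for 44 hours at 28 °C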
# Active calls of the source: *; i = inactive; u = inconclusive; x = not tested or not shown; + = active, no number.
SMILES,Insulin prom up,INS promoter inh,Autophagy mod,WT yeast gro inh,Lmaj promast
CCCC(=O)Nc1ccc(C(=O)NNC(=S)NC(=O)c2ccc(Br)o2)cc1,-0.05,x,i,-16.6,-3.0
CCOC(=O)c1c(NC(C)=O)sc2c(OCC(O)CN(CC)CC)c(Br)ccc12 (stereo unspecified),-1.64,x,i,9.7,100.4*
NNC(=O)CNC(c1ccccc1)c1cc(Br)ccc1NC(=O)c1cccc(Cl)c1 (stereo unspecified),0.6,-46.7,i,30.0,5.8
CC(=O)c1ccc(OCC(O)CN2CCC(C)CC2)cc1 (stereo unspecified),2.38,x,i,4.1,87.5*
O=C(NC1CCCC1)C(c1ccncc1)N(CCCN1CCOCC1)C(=O)c1ccc(-c2ccccc2)[nH]1 (stereo unspecified),-2.08,33.3,i,5.2,-2.0
CN(C)c1nnnn1-c1ccccc1Oc1ncc(C(F)(F)F)cc1Cl,-0.38,-100.0,i,-17.4,-0.6
COc1cc(/C=N/OCC(=O)NC2CCCCC2C)ccc1OCc1ccc(Cl)cc1 (stereo unspecified),-0.53,-24.3,i,22.3,82.9*
COc1ccccc1/C=C/C(=O)c1c2c(c(C)[nH]c1=O)CCCC2,1.79,x,+,-13.8,77.3*
CCOC(=O)C1=C(C)NC2=C(C(=O)c3ccccc32)C1c1cccnc1 (stereo unspecified),-1.51,-11.8,i,9.0,81.9*
CC1CCCCN1C(=O)Cn1cnc2cc([N+](=O)[O-])ccc2c1=O (stereo unspecified),-0.38,x,i,10.3,11.2
COc1ccc(C)cc1N1C(=N)/C(=C2/Nc3ccccc3S2)C(c2ccccc2)C1=O (stereo unspecified),u,-13.3,i,84.1*,100.5*
COc1ccc(N2CCN(C(=O)Cn3cnc4c(cnn4-c4ccc(C)cc4)c3=O)CC2)cc1,-0.58,-41.7,+,0.2,-5.4
Cc1cccc(NC(=S)NC2CC3CCC(C2)N3Cc2ccco2)c1 (stereo unspecified),1.09,x,i,5.3,79.5*
O=C(N/N=C/c1ccc(-c2ccccc2[N+](=O)[O-])o1)c1cncc(Br)c1,-0.22,x,i,-11.3,97.6*
O=[N+]([O-])c1ccc(-c2csc3[n+]2CCS3)cc1,-0.19,-16.7,i,72.1*,-1.1
COc1ccc(CC(=O)Nc2cccc(-c3nnc(-c4ccco4)o3)c2)cc1,x,x,i,2.8,61.1*
CC1CCc2c(sc(NC(=O)COC(=O)C3CCCO3)c2C#N)C1 (stereo unspecified),-0.09,x,i,19.3,3.8
CO/N=C/CC(=O)c1cnc(-c2ccc(Cl)cc2)s1,-0.15,66.7,i,7.8,12.5
C=CCn1c(SCC(=O)N(CC)CC)nc(O)cc1=O,0.77,9.1,i,9.1,-5.0
Cc1c(Cl)cccc1NC(=S)N=Nc1c(O)n(CN2CCOCC2)c2ccccc12,-1.44,-92.9,i,62.4,98.1*
O=C(Nc1sc2c(c1-c1nc3ccccc3[nH]1)CCCC2)C1CCCC1,-0.37,-73.0,i,17.0,87.5*
COc1ccc(NC(=S)N(CCCN2CCOCC2)Cc2ccco2)cc1,-0.52,-33.3,i,5.1,-7.9
c1ccc(N2CCN(c3ccccc3)C2c2ccncc2)cc1,-0.09,14.3,i,-11.6,82.3*
O=C(NC1CCCc2ccccc21)C1CCN(S(=O)(=O)c2ccccc2F)CC1 (stereo unspecified),0.47,0.0,i,25.6,85.3*
CCCSc1nc(O)c(C(c2ccc(OC)c(O)c2)c2c(O)nc(SCCC)n(C)c2=O)c(=O)n1C,0.17,-9.7,i,-21.3,-4.3
SMILES,Insulin prom up,INS promoter inh,Autophagy mod,WT yeast gro inh,Lmaj promast
CCN(CC)C(c1ccc(F)cc1)c1nnnn1CC1CCCO1 (stereo unspecified),-0.29,92.9*,i,5.7,-1.4
Nc1nc(SCC(=O)N2CCc3ccccc3C2)[nH]c(=O)c1-c1ccccc1,-0.38,75.0*,i,5.7,1.5
CCOC(=O)C1=C(N)n2c(s/c(=C\c3cccs3)c2=O)=C(C(=O)OCC)C1c1cccs1 (stereo unspecified),-0.87,-21.9,i,12.7,-4.0
CCOC(=O)c1sc(NC(=O)CSc2nc(C)cc(-c3ccccc3)n2)c(C#N)c1C,-0.18,x,i,11.8,-7.2
COc1cc(-c2cc(-c3ccc(O)cc3)nc(N)c2C#N)ccc1O,1.04,-48.7,i,5.0,34.0
c1ccc(CCn2nnnc2C(c2cccs2)N2CCN(Cc3ccc4c(c3)OCO4)CC2)cc1 (stereo unspecified),-4.21,-60.6,i,2.4,79.9*
O=C(N/N=C/c1ccncc1)c1cccc(NC(=O)c2ccccc2Cl)c1,x,34.4,i,-8.8,62.4*
CCCC(=O)Nc1sc(Cc2ccccc2)c(C)c1C(N)=O,-0.6,x,i,47.8,-0.4
O=C(Oc1ccc2c(=O)c(Oc3ccc4ccccc4c3)coc2c1)c1cncc(Br)c1,0.08,x,i,-3.5,-11.4

# Screening data from PubChem BioAssay.
